From PubChem BioAssay (EPA / NIEHS)
The source made the active and inactive calls. How the source made its calls: active means hit-call score of the fitted dose curve at least 0.9, where 1 is the maximum; inactive means score below 0.9.

Assays:
[1] = ATG_CRE_CIS: Attagene CIS-FACTORIAL HepG2 Assay for human cAMP Responsive Element (CRE) binding protein 3 (AID 2282926); conditions: HepG2 CRE cis-reporter, Attagene multiplexed mRNA; actives raise or lower the signal
Procedure, shortened: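 Endogenous CRE-binding activity in HepG2 is reported through a cis-regulated transfected reporter. Following a day of exposure, mRNA levels are determined by reverse transcription PCR and fluorescent fragment analysis; fits run in both directions versus DMSO.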

[2] = molecular target: CCAAT/enhancer-binding protein beta (Homo sapiens) (UniProt P17676); experiment: ATG_C_EBP_CIS: Attagene CIS-FACTORIAL HepG2 Assay for human CCAAT/Enhancer Binding Protein (C/EBP) beta (AID 2282927); conditions: HepG2 Attagene cis-factorial transcription factor reporter; actives raise or lower the signal
Sequence of CCAAT/enhancer-binding protein beta (Homo sapiens) (P17676 whole entry, looked up): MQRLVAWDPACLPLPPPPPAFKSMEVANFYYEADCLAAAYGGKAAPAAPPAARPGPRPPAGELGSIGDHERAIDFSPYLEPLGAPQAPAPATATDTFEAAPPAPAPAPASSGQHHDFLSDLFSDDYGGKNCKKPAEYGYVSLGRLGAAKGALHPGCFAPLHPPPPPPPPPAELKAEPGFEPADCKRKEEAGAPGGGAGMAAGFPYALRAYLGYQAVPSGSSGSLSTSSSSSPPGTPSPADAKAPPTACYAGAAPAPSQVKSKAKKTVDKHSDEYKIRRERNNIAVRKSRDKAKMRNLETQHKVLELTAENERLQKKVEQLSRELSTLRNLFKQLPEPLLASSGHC
Procedure, shortened: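 Transiently transfected HepG2 (MRTU library, endogenous TF-driven promoters); 24 h dosing; total RNA → oligo(dT) RT → PCR → 6-FAM primer extension → HpaI digest → CE; fit bidirectionally vs DMSO.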

[3] = ATG_DR4_LXR_CIS: Attagene CIS-FACTORIAL HepG2 Assay for human Liver X Receptor (LXR), DR4 submotif (AID 2282929); conditions: HepG2 Attagene DR4 cis-reporter, mRNA transcription; actives raise or lower the signal
Procedure, shortened: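 Measures endogenous transcription factor activity via a DR4-driven reporter transcript in human HepG2 cells. Compounds incubated 24 h; mRNA quantified by RT-PCR and capillary electrophoresis, analysed as gain or loss of signal versus DMSO.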

[4] = molecular target: Aryl hydrocarbon receptor (Homo sapiens) (UniProt P35869); experiment: ATG_Ahr_CIS: Attagene CIS-FACTORIAL HepG2 Assay for human Aryl Hydrocarbon Receptor (Ahr) (AID 2282930); conditions: HepG2 AhR cis-factorial reporter transcription; actives raise or lower the signal
Sequence of Aryl hydrocarbon receptor (Homo sapiens) (P35869 whole entry, looked up): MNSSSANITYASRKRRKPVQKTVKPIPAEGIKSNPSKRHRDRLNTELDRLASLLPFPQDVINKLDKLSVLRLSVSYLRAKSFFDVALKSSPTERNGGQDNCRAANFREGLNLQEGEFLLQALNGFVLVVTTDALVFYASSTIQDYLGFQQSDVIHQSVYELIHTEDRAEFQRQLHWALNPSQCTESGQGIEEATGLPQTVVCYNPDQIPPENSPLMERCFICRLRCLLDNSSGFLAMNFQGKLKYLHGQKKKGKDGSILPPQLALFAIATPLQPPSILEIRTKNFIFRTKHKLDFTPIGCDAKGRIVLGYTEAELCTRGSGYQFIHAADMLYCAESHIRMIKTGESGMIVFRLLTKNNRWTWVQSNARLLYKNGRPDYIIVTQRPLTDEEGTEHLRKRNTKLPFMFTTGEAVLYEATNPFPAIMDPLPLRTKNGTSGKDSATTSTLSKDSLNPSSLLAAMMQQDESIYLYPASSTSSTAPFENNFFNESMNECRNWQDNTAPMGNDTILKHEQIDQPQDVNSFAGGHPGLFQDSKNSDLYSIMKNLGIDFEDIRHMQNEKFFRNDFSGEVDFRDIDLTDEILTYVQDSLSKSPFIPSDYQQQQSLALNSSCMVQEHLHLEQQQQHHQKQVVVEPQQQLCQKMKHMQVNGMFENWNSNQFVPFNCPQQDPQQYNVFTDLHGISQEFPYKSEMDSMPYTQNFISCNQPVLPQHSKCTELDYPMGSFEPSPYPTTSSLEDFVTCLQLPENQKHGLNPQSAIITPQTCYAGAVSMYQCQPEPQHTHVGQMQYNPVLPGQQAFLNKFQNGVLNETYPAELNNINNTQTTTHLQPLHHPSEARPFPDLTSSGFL
Procedure, shortened: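 Read-out: reporter mRNA quantified by RT-PCR with fluorescent primer extension and capillary electrophoresis. Human HepG2 liver cells carried transfected cis-promoter reporter units and were exposed to chemical for 24 h; gain or loss fitted relative to DMSO.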

[5] = ATG_AP_1_CIS: Attagene CIS-FACTORIAL HepG2 Assay for human Activator Protein 1 (AP-1) (AID 2282931); conditions: HepG2 Attagene cis-factorial AP-1 reporter mRNA; actives raise or lower the signal
Procedure, shortened: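 Bidirectional concentration-response fitting against DMSO controls. Underlying signal: reporter mRNA from cis-promoter constructs in transiently transfected HepG2, measured after 24 h by RT-PCR and capillary electrophoresis.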

[6] = ATG_AP_2_CIS: Attagene CIS-FACTORIAL HepG2 Assay for human Activator Protein 2 (AP-2) (AID 2282932); conditions: HepG2 AP-2 cis-reporter, Attagene transcription factor profiling; actives raise or lower the signal
Procedure, shortened: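 HepG2 cells transiently transfected with cis-element reporter units and exposed for 24 h. Reporter mRNA measured by RT-PCR, FAM labelling, HpaI digestion and capillary electrophoresis. Changes in either direction fitted relative to DMSO.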

[7] = ATG_BRE_CIS: Attagene CIS-FACTORIAL HepG2 Assay for human Bone Morphogenetic Protein (BMP) Response Element (BRE) (AID 2282933); conditions: HepG2 BMP response element reporter, Attagene transcription factor profiling; actives raise or lower the signal
Procedure, shortened: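 A HepG2 multiplex reporter system measured inducible reporter mRNA 24 h post-dosing. Detection: RT-PCR, 6-FAM primer extension, HpaI digestion, capillary electrophoresis. Activity fitted bidirectionally relative to DMSO.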

[8] = molecular target: Retinoic acid receptor alpha (Homo sapiens) (UniProt P10276); experiment: ATG_DR5_RAR_CIS: Attagene CIS-FACTORIAL HepG2 Assay for human Retinoic Acid Receptor Alpha (RARE), DR5 submotif (AID 2282934); conditions: HepG2 Attagene cis-factorial RARE DR5 reporter, mRNA; actives raise or lower the signal;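 on AC50: reporter responds to endogenous RAR alpha beta and gamma in HepG2 not RARA alone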
Sequence of Retinoic acid receptor alpha (Homo sapiens) (P10276 whole entry, looked up): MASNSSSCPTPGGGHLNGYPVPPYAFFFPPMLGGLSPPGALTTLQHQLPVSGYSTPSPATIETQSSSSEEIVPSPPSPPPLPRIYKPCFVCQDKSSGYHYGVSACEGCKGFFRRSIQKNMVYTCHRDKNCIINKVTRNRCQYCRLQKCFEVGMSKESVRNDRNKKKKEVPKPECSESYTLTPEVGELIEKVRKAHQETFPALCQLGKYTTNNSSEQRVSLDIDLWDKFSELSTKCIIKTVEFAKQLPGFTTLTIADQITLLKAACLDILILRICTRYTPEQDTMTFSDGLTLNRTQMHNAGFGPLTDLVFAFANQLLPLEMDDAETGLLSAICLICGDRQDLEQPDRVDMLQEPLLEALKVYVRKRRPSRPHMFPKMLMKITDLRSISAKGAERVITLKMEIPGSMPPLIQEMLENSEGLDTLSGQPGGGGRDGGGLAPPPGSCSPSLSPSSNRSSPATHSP
Procedure, shortened: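 Read-out: DR5-driven reporter transcript measured by RT-PCR, 6-FAM primer extension, HpaI digest and capillary electrophoresis. Human HepG2 liver cells carry transiently transfected cis-element reporter constructs; dosing lasts 24 h. Gain or loss of signal fitted against DMSO baseline.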

[9] = molecular target: Transcription factor E2F1 (Homo sapiens) (UniProt Q01094); experiment: ATG_E2F_CIS: Attagene CIS-FACTORIAL HepG2 Assay for human E2F Transcription Factor 1 (AID 2282935); conditions: HepG2 Attagene cis-reporter, E2F reporter RNA transcripts; actives raise or lower the signal
Sequence of Transcription factor E2F1 (Homo sapiens) (Q01094 whole entry, looked up): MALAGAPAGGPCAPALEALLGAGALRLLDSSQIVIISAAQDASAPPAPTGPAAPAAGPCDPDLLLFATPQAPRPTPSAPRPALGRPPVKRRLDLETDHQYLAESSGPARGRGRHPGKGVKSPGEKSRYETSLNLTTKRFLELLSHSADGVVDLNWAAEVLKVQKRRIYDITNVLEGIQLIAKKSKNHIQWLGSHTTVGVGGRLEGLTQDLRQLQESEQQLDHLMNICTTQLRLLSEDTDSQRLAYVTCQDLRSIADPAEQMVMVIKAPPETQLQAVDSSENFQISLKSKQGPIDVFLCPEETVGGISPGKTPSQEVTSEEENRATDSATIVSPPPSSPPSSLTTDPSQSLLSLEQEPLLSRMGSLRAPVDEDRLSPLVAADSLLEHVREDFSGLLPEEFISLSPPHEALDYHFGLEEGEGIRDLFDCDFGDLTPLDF
Procedure, shortened: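 Endogenous E2F1 activity read through cis-promoter reporter units transfected into HepG2. After 24 h compound treatment, reporter mRNA measured by RT-PCR, HpaI digestion and capillary electrophoresis. Bidirectional fit versus DMSO.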

Measured: AC50

COC(=O)c1ccccc1OC
inactive: all assays above

CCCCCCCC/C=C\CCCCCCCC(=O)OCCO
active: [1] 50 µM | [2] 69 µM | [3] 50 µM | [5] 50 µM
inactive: [4] | [6] | [7] | [9]

Cc1cnc(NC(=O)C2=C(O)c3ccccc3S(=O)(=O)N2C)s1
active: [4] 100 µM
inactive: all other assays above

Nc1ccc(Cl)cc1Cl
not listed: [9]
inactive: all other assays above

ON(Cc1ccccc1)Cc1ccccc1
not listed: [8]
inactive: all other assays above

CCCCOCCOC(=O)COc1nc(Cl)c(Cl)cc1Cl
not listed: [3]
inactive: all other assays above

O=C1CCCCCCCCCCC(=O)OCCO1
inactive: all assays above

NC(=O)C1CO1 (centres undefined)
not listed: [8]
inactive: all other assays above

COc1cc(NC(=O)CC(C)=O)c(OC)cc1Cl
not listed: [4]
inactive: all other assays above

O=C(O)CC(C(=O)O)C(CC(=O)O)C(=O)O (centres undefined)
inactive: all assays above

CCCC(C)CCC(C)=O (centres undefined)
not listed: [8]
inactive: all other assays above

NC(=O)OCC(COC(N)=O)c1ccccc1
inactive: all assays above

O=C1C(N(CO)C(=O)NCO)N(CO)C(=O)N1CO (centres undefined)
not listed: [8]
inactive: all other assays above

CC1=CC[C@H](C(C)C)C=C1
not listed: [8]
inactive: all other assays above

NCCCN1CCN(CCCN)CC1
not listed: [8]
inactive: all other assays above

CCCCC(CC)CCC(CC(C)C)OS(=O)(=O)O (centres undefined)
active: [1] 142 µM | [5] 139 µM
inactive: all other assays above

C[C@]12C=CC(=O)C=C1CC[C@@H]1[C@@H]2[C@@H](O)C[C@@]2(C)[C@H]1CC[C@]2(O)C(=O)CO
inactive: all assays above

CC(=O)OCC(=O)[C@@]12N=C(C)O[C@@H]1C[C@H]1[C@@H]3CCC4=CC(=O)C=C[C@]4(C)[C@H]3[C@@H](O)C[C@@]12C
active: [8] 27.5 µM
inactive: all other assays above

CCOC(F)(F)C(F)(F)C(F)(F)C(F)(F)F
not listed: [4]
inactive: all other assays above

CCCCCCOc1cc(C)c(O)c(C)c1C
inactive: all assays above
